Here are results for 36 molecules from the supplement of paper PMC8699584.

Several values for one entry are separate records, joined by “and”; a condition that tells them apart may be missing. Identical values can stand only once. Counter-ions that a name gives are not always drawn. ± gives the standard deviation of the averaged measurements.

Broadly, the cell viability is a read-out of living cells in per cent, often relative to untreated cells.

For the experiment, the system named is Molm13. The experiment is described as follows: cell viability relative to DMSO control (bortezomib = 0%); higher = less growth inhibition. Particulars: 10 nM; 72 h. In short, it runs like this: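 Viability was determined with CellTiter-Glo luminescence. Acute myeloid leukemia cells (1000 per well, 50 µL) were exposed for 72 h to 679 approved and investigational compounds at a single 10 nM dose in 384-well plates. Percentages came from per-plate linear regression, setting DMSO-treated wells to 100% and positive-control-treated wells to 0%.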
`COc1cc2ncnc(Nc3ccc(O)cc3)c2cc1OC` [Janex 1]: the cell viability amounted to 101 ± 12%.

Turning to `Cn1cnc2c(NCc3ccccc3)nc(NCCO)nc21` [Olomoucine], the cell viability came out at 106 ± 16%.

Turning to `Cc1ccc(NC(=O)c2ccc(CN3CCN(C)CC3)cc2)cc1Nc1nc(-c2cccnc2)cs1` [Masitinib (AB1010)], the cell viability was 98.2 ± 12%.

For `C=CCn1c(=O)c2cnc(Nc3ccc(N4CCN(C)CC4)cc3)nc2n1-c1cccc(C(C)(C)O)n1`, the cell viability came to 93.6 ± 20%.

As to `CC(C)Oc1ccc(C(=O)N[C@H](CNC(=O)CN(C)C)Cc2ccc(-c3cn4cccc([C@H](C)O)c4n3)cc2)cc1Cl`, the cell viability was 110 ± 19%.

Regarding `CCS(=O)(=O)N1CC(CC#N)(n2cc(-c3ncnc4[nH]ccc34)cn2)C1` [Baricitinib†(Phosphate)], the cell viability was 112 ± 13%.

Regarding `O=c1cc(N2CCOCC2)oc2c(-c3cccc4c3sc3ccccc34)cccc12`, the cell viability turned out to be 108 ± 5.3%.

In the case of `N#CC(c1ccnc(NCCc2cccnc2)n1)c1nc2ccccc2s1` (stereo unspecified), the cell viability was 105 ± 26%.

Take `COC(=O)C1=CC[C@@]23CC[C@@H]([C@@](C)(/C=C/C=C(\C)C(=O)O)OC2=O)[C@@]3(OC(C)=O)CC1` [Pseudolaric Acid B]: the cell viability was determined as 101 ± 3.5%.

With `CC1(C)OC(=O)C=C[C@]2(C)[C@H]3CC[C@@]4(C)[C@H](c5ccoc5)OC(=O)[C@H]5O[C@]54[C@]3(C)C(=O)C[C@@H]12` [Obacunone], the cell viability worked out at 108 ± 7.3%.

For the molecule `CN(c1ccccc1CNc1nc(Nc2ccc3c(c2)CC(=O)N3)ncc1C(F)(F)F)S(C)(=O)=O`, the cell viability is 112 ± 25%.

On to `Cn1cc(-c2ccc3c(c2)CCN3C(=O)Cc2cccc(C(F)(F)F)c2)c2c(N)ncnc21`, for which the cell viability is 105 ± 4.7%.

Regarding `COc1ccc(Cl)cc1NC(=O)Nc1cc(C)nc2ccccc12`, the cell viability was 129 ± 23%.

As for `N#CCC(=O)NN` [Cyanoacetohydrazide], the cell viability was determined as 128 ± 1.3%.

For `NC(=O)c1ncn([C@@H]2O[C@H](CO)[C@@H](O)[C@H]2O)n1` [Ribavirin], the cell viability was determined as 98.7 ± 13%.

Consider `O=C1NC(=O)/C(=C/c2ccc3c(c2)OCO3)S1`, for which the cell viability stood at 96 ± 3%.

Turning to `O=C(NC(NC(=S)Nc1ccc(F)c([N+](=O)[O-])c1)C(Cl)(Cl)Cl)C(c1ccccc1)c1ccccc1` (stereo unspecified), the cell viability worked out at 109 ± 8.2%.

As for `CC[C@@H]1C(=O)N(C)c2cnc(Nc3ccc(C(=O)N[C@H]4CC[C@H](N5CCN(CC6CC6)CC5)CC4)cc3OC)nc2N1C(C)C` [Volasertib (BI 6727)], the cell viability was 104.1 ± 0.8%.

`Cn1cnc2nc(NCCO)nc(NCc3ccccc3)c21` [Iso-Olomoucine]: the cell viability came out at 119 ± 15%.

On to `COC1=CC(=O)c2ccccc2C1=O` [2-Methoxy-1,4-naphthoquinone], for which the cell viability was 94.66 ± 0.11%.

With `N#Cc1c(O)c2c(-c3ccc(-c4ccccc4O)cc3)csc2[nH]c1=O`, the cell viability was found to be 111 ± 27%.

With `Cc1cnc(-c2cnc(NCCNc3ccc(C#N)cn3)nc2-c2ccc(Cl)cc2Cl)[nH]1`, the cell viability is 104% and 111%.

Consider `Nc1ncnc2n[nH]c(Nc3ccc(F)cc3)c12`, for which the cell viability was 102 ± 11%.

Turning to `C[N+](C)(C)CC(=O)O` [Betaine hydrochloride], the cell viability was 86.4 ± 9.4%.

As to `COc1cc2nccc(Oc3ccc(NC(=O)NC4CC4)c(Cl)c3)c2cc1C(N)=O` [Lenvatinib (E7080)], the cell viability was 112 ± 6.8%.

`C=CC(=O)Nc1cccc(Nc2nc(Nc3ccc(Oc4ccnc(C(=O)NC)c4)cc3)ncc2F)c1`: the cell viability stood at 114 ± 24%.

As to `Cc1ccc(-n2nc(C(C)(C)C)cc2NC(=O)Nc2ccc(OCCN3CCOCC3)c3ccccc23)cc1` [Doramapimod], the cell viability was 95.877 ± 0.081%.

For `C[C@@H]1CCN(C(=O)CC#N)C[C@@H]1N(C)c1ncnc2[nH]ccc12`, the cell viability was 109% and 101%.

For `Nc1nc(N)c2nc(-c3cccc(O)c3)c(-c3cccc(O)c3)nc2n1`, the cell viability stood at 96.7 ± 5%.

As to `O=c1cc(N2CCOCC2)oc2c1ccc1ccccc12`, the cell viability is 98.1% and 100%.

As to `O=C(Nc1ccc(OC(F)(F)F)cc1)c1sccc1NCc1ccnc2ccccc12`, the cell viability turned out to be 111 ± 3.1%.

For `COc1cc2ncnc(Nc3ccc(F)c(Cl)c3)c2cc1NC(=O)/C=C/CN1CCCCC1`, the cell viability came out at 104 ± 3.3%.

As to `Cc1cn(-c2cc(NC(=O)c3ccc(C)c(Nc4nccc(-c5cccnc5)n4)c3)cc(C(F)(F)F)c2)cn1` [Nilotinib], the cell viability is 124 ± 9.8%.

As for `C=C(C)[C@@H]1CC[C@]2(C)CC[C@]3(C)[C@H](CC[C@@H]4[C@@]5(C)CC[C@H](O)C(C)(C)[C@@H]5CC[C@]43C)[C@@H]12` [Lupeol], the cell viability stood at 101 ± 9.8%.

As for `C[C@@H]1O[C@@H](Oc2cc(O)c3c(=O)c(O[C@@H]4O[C@@H](C)[C@H](O)[C@@H](O)[C@H]4O)c(-c4ccc(O)cc4)oc3c2)[C@H](O)[C@H](O)[C@H]1O` [Kaempferitrin], the cell viability stood at 114 ± 10%.

As for `CNS(=O)(=O)C[C@H]1CC[C@H](N(C)c2[nH]cnc3nccc2-3)CC1` [Oclacitinib], the cell viability amounted to 96.5 ± 22%.
